Assay outcomes from PubChem BioAssay.
Shown is part of a subset that was picked to be rich in hits.
TTR transcr act: TTR transcription activation, primary screen. SH-SY5Y TTR promoter Gaussia luciferase, luminescence; 100% = recombinant luciferase protein wells. activation, % at 16.7 µM. 92,000 tested, 1.3% active. AID 1117267;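 active means activation above the mean of all tested compounds plus 3 SD, cut at about 9.5% in these data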;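 further: cells exposed to compounds for one day before reading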
HuH7 TTR inh: HuH7 TTR transcription inhibition, counter-screen; shares compounds with TTR transcr act; HuH7 TTR promoter-Gaussia luciferase reporter, luminescence; inhibition, % at 16.7 µM; 1,100 tested, 4% active;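 active means average inhibition above the solvent-only control wells' mean plus 3 SD, cut at about 15% in these data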;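 further: inhibitors lower well luminescence so higher value means more inhibition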
TTR act confirm: confirmation of human transthyretin transcription activators; shares compounds with TTR transcr act; AID 1117280; SHSY5Y TTR promoter Gaussia luciferase, luminescence; 100% = purified Lucia enzyme wells, no cells; activation, % at 16.7 µM; 1,100 tested, under 10 active;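 active means mean activation above a set limit taken from the earlier primary screen, cut at about 11% in these data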
Large screens that a line does not name were inactive (follow-up assays come after a bar, where shown).

CCCCOc1ccc(C(=O)NC2CCCCN(Cc3ccc(Cl)cc3)C2=O)cc1 (centres undefined)	none
O=S(=O)(Nc1cccc2ccccc12)c1cccc2nonc12	none
Cc1ccc(C(=O)N[C@H](C(=O)OCc2cc(=O)oc3cc(C)ccc23)C(C)C)cc1	none
O=C(OCC#CCSc1nnc(-c2cccc3ccccc23)o1)c1ccc(OC(F)(F)F)cc1	none
CCOC(=O)c1c(C)n(C)c2ccc(OCCN(C)C)cc12	none
Cc1ccccc1NC(=O)C1Cc2ccccc2CN1C(=O)OCc1ccccc1 (centres undefined)	TTR transcr act 11 | HuH7 TTR inh inactive | TTR act confirm inactive
COc1ccc(C(c2c(NC(=O)c3ccco3)sc(C)c2C)N2CCOCC2)cc1 (centres undefined)	TTR transcr act 14 | HuH7 TTR inh inactive | TTR act confirm inactive
CC(=O)Nc1nc(-c2ccc(Cl)cc2)nc(C)c1C(C)=O	TTR transcr act 36 | HuH7 TTR inh inactive | TTR act confirm inactive
Cc1ccc(S(=O)(=O)N2O[C@@H](c3ccccc3)C[C@H]2CON2C(C)(C)CCCC2(C)C)cc1	none
S=C(Nc1ccccc1I)OC1CCC12CCC(c1ccccc1)CC2 (centres undefined)	none
C[C@H](CO)N1C[C@H](C)[C@H](CN(C)Cc2ccc(Oc3ccccc3)cc2)Oc2ccc(NC(=O)Nc3cccc4ccccc34)cc2CC1=O	none
CCCCC(Sc1nc(N)c(NC(=O)c2ccc(OCC)cc2)c(=O)[nH]1)C(=O)O (centres undefined)	none
O=C(CCCC1=NS(=O)(=O)c2ccccc2N1)N1CCN(c2ccc([N+](=O)[O-])cc2)CC1	TTR transcr act 9.7 | HuH7 TTR inh inactive | TTR act confirm inactive
COC(C)(C)[C@H](O)COc1c2ccoc2cc2oc(=O)ccc12	TTR transcr act 13 | HuH7 TTR inh inactive | TTR act confirm inactive
Cc1ccc(NC(=O)C2CC3CCC2C3)cc1 (centres undefined)	none
O=C(Nc1ccc2c(c1)OCO2)c1cncc(Br)c1	TTR transcr act 11 | HuH7 TTR inh inactive | TTR act confirm inactive
CC(=O)N1Cc2cc(C(=O)NCC(F)(F)F)nc(-c3cccc(-c4cc5ccccc5o4)c3)c2[C@H]1CCO	none
O=C(CCl)c1cc2c3c(c1)CC(=O)N3CCC2	TTR transcr act 11 | HuH7 TTR inh 75 | TTR act confirm inactive
Cc1cc(=O)oc2cc(OCCSc3nnc(-c4ccccc4)o3)ccc12	none
O=S1(=O)CC(N2CCC(Cc3ccccc3)CC2)CN1Cc1ccc(F)cc1 (centres undefined)	none
O=C(NNC(=S)NC(=O)c1cccs1)c1cccnc1	none
CCOC(=O)[C@]12CCCC3=C1N(CCC3)C(=O)[C@@H](CC(=O)NCCCOC)C2	none
COc1cc(OC)cc(C(=O)Nc2c(C)nn(-c3ccccc3)c2C)c1	none
Cc1nnc(SCc2ccc(Cl)cc2)nc1/C=C/N(C)C	TTR transcr act 9.7 | HuH7 TTR inh 17 | TTR act confirm inactive
COc1ccc(Oc2nc(-c3ccccc3)ncc2S(=O)(=O)c2ccccc2)cc1	none
COC(=O)[C@]12C[C@H](CC(=O)NCCC(C)C)C(=O)N(Cc3ccccc3)C1=C[C@H](COCc1ccccc1)O[C@@H]2C	none
C[C@H]1C(c2ccccc2F)O[C@]2(C[C@H](O)c3ccccc3O2)C[C@@H]1O (some centres undefined)	none
O=C(NC(CC1CCCCC1)C(=O)O)c1ccccc1 (centres undefined)	TTR transcr act 15.4 | HuH7 TTR inh inactive | TTR act confirm inactive
CC(C)Oc1ccc(CNC(=S)N/N=C/c2ccc([N+](=O)[O-])cc2)cc1	none
COc1cccc(CNS(=O)(=O)c2cc(Br)ccc2Br)c1OC	none
Cc1cc(C)c(C)c(OCC(=O)O/N=C(\N)c2ccncc2)c1	none
NC(=O)c1sc2nc3c(c(-c4ccco4)c2c1N)CCC3	none
CC[C@]12c3[nH]c4cc(CCC(=O)N(C)C)ccc4c3CCN1C(=O)[C@@H](CC(=O)NCc1ccc(OC)c(OC)c1)C[C@@H]2C(=O)N1CCN(C(=O)C2CC2)CC1	none
COC(=O)COc1ccc(S(=O)(=O)Nc2ccc3c(c2)OCO3)cc1Cl	none
c1ccc(-c2nn(Cc3ncco3)c3ccccc23)cc1	none
O=C(NC1CCCCC1)c1ccc([N+](=O)[O-])cc1	none
Clc1ccc(OCCOc2ccc(Br)nc2Br)c(Cl)c1	none
COc1ccc(-c2cnc(NCc3cc4c(cc3[N+](=O)[O-])OCO4)n2C)cc1	none
CN(CC(=O)Nc1ccccc1Br)C(=O)c1ccncc1	none
COC(=O)C1=C(C)NC(=O)C1(NC(=O)c1ccncc1)C(F)(F)F (centres undefined)	none
CCOC(=O)C(=O)Nc1ccccc1C(=O)NC(C)C	none
O=C(Nc1ccc(N2C(=O)CC3(CCCCC3)C2=O)c(Cl)c1)c1ccccn1	none
CC[C@]12c3[nH]c4cc(-c5ccco5)ccc4c3CCN1C(=O)[C@@H](CC(=O)NCCC1=CCCCC1)C[C@@H]2C(=O)N1CCN(C(=O)C2CC2)CC1	none
CC1(c2nnnn2-c2ccc3ccccc3c2)CSCC(=O)N1C1CC1 (centres undefined)	none
NC(=NCCc1ccccc1)NS(=O)(=O)c1cccs1	TTR transcr act 19 | HuH7 TTR inh inactive | TTR act confirm inactive
COc1ccc(C(CNC(=O)c2ccco2)N2CCCCC2)cc1 (centres undefined)	none
COC(=O)[C@]12C[C@H](CC(=O)NCC3CCCCC3)C(=O)N(Cc3ccc4c(c3)OCO4)C1=C[C@H](C(C)C)O[C@@H]2C1CC1	none
Brc1ccc(-c2c(-c3ccsc3)sc3ccccc23)cn1	none
COC(=O)[C@]12C[C@H](CC(=O)N3CCN(C(=O)c4ccco4)CC3)C(=O)N(Cc3ccc4c(c3)OCO4)C1=C[C@H](C(C)C)O[C@@H]2C1CC1	none
COc1cccc(NC(=O)CSc2c3c(nc4ccccc24)CCCC3)c1	TTR transcr act 9.9 | HuH7 TTR inh inactive | TTR act confirm inactive
O=C(NCCc1c[nH]c2ccccc12)OCc1cn(Cc2cccc(F)c2F)nn1	none
O=C1CCC[C@H]2CC3(CC[C@]24CCCN14)OCCO3	none
O=C(NC1CCCCC1)c1cc(N2C(=O)CCC2=O)ccc1Cl	none
Cc1ccc(C(=O)Nc2c(N)nc(SCC(=O)Nc3cc(C)on3)[nH]c2=O)cc1	none
Cc1cc(C)c(S(=O)(=O)NCC(=O)NCc2cc(=O)n(C)c(=O)n2C)c(C)c1	none
COc1ccc(Cn2ccc3ccc(-c4ccc5ccn(Cc6ccc(C#N)cc6)c5c4)cc32)cc1	none
Cc1nc2ccccc2c(C)c1CC(=O)N(C)CC(=O)Nc1cccc(F)c1	none
O=C(NNS(=O)(=O)c1ccc(F)cc1)c1cc(Cl)ccc1O	none
O=C1CCC[C@H]2C[C@H](NCc3cccnc3)CC[C@]23CCCN13	none
COc1ccc(Cc2nnc(NC(=O)c3ccc(OC(C)=O)cc3)s2)cc1OC	none
O=C(c1cccs1)n1ccc2ccc(-c3ccc4ccn(Cc5ccccc5)c4c3)cc21	none
COc1ccc2cc3cc(C(=O)Nc4ccc(F)cc4)sc3nc2c1	none
COc1ccc(-c2nc3ccccc3c(=O)n2Cc2ccccc2)cc1COc1ccc(NC(C)=O)cc1	none
COc1cc(NC(=O)c2cc(C)on2)cc(C(=O)Nc2cccc(C(F)(F)F)c2)c1	none
O=C1CCC(CCc2nc3ccccc3[nH]2)(c2ccccc2)C(=O)N1 (centres undefined)	TTR transcr act 21 | HuH7 TTR inh inactive | TTR act confirm inactive
N#Cc1ccc(C(=O)OCC(=O)Nc2cccnc2Cl)cc1	TTR transcr act 16 | HuH7 TTR inh inactive | TTR act confirm inactive
CC(=O)N1C[C@H]2CON(C)[C@H]2C[C@H]1c1cccc(-c2ccc(C#N)cc2)c1	none
CCCn1c(=O)c(Cc2ccccc2)c(O)c2ccccc21	TTR transcr act 11 | HuH7 TTR inh inactive | TTR act confirm inactive
CCCCNC(=O)C[C@@H]1C[C@]2(C(=O)OCC)CCC3=C2N(CCC3)C1=O	none
